Consider 14 compounds from PubChem BioAssay (NCI).

About 83,000 compounds went through this panel and 20% of them were active in at least one assay; those are over-represented in the sample as a whole.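 Method: cells in 96-well plates; compound added at one concentration; 48 h incubation; percent growth measured; values under 10 scored active.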 Values without a mark were called inactive. The source made the active and inactive calls.

In this test the test system is MDA-MB-468 breast. The experiment in a line: NCI-60 one-dose screen, 48 h (100 = growth as untreated, 0 = no growth, -100 = all killed). The following applies: 10 µM unless noted.
Take `COc1cc(Nc2nc3ccccc3cc2C(=O)Nc2ccc(F)c(F)c2)cc(OC)c1OC`: the growth is 4.15% (active). For `COc1ccc2c(c1)C1=NN(C(=O)CO)[C@H](c3ccc(OC(F)(F)F)cc3)[C@@H]1CC2`, the growth was 117%. To `FC(F)(F)c1ccc(-c2cnc(Cl)nc2NC2CCCCCC2)cc1` belongs -4.8% (active). Turning to `CC1=C2[C@@H](CC1)[C@]1(C)O[C@@](C(C)C)(C[C@H]1OC(=O)[C@H](C)O)[C@H]2OC(=O)/C=C/c1ccccc1`, the growth was 86.9%. Regarding `O=C1CC(c2ccc3c(c2)OCO3)Nc2ccccc21` (centres undefined), the growth is 2.73% (active).

For `O=[N+]([O-])c1ccccc1CN1CCCCC1`, the growth is 89.3%. With `O=C(/C=C/c1cc2ccccc2[nH]c1=O)c1ccc(O)cc1`, the growth is 0.877% (active). Regarding `O=C(Nc1ccc(-c2nc(-c3cccc(O)c3)c(-c3ccnc(Br)c3)[nH]2)cc1)c1ccccc1`, the growth was 7.45% (active). With `Nc1nc(Br)nc2c1ncn2C1CC(O)C(CO)O1` (centres undefined), the growth is 100%.

Turning to `COc1cc(/C=C/C(=O)C2=C(/C=C/c3ccc(O)c(OC)c3)NC(=O)NC2c2ccc(O)c(OC)c2)ccc1O` (centres undefined), the growth is 88.7%. With `Cc1nn(-c2ccccc2)c2nc(CCl)[nH]c(=O)c12`, the growth was 26.6%. Consider `O=[N+]([O-])c1ccc(-c2cc3c(Nc4ccc(Sc5nc6ccccc6s5)c(Cl)c4)ncnc3s2)cc1`, for which the growth was 26.1%. To `CCOC(=O)c1c(Cl)c2c(n1Cc1cccc(OC)c1)-c1oncc1CC2` belongs 11.1%. Regarding `C[C@@H]1N=C(c2ccc(Br)cc2)Nc2nc3ccccn3c2C1=O`, the growth is -0.502% (active).
